An excerpt weighted towards active compounds, which were near 6.8% of everything screened.
SW480 rerep = DNA re-replication induction in SW480 cells; 340,000 tested, 1.8% active; SW480 DNA re-replication, Hoechst DNA content imaging, 48 h; Potency, µM (doses to about 46.1 µM), inactives show at the top dose re-replication activation, actives largely listed as activators; note: % of control where 0% means no effect; nearly all actives have a fitted effect of over 55% in size
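Compounds, transferred as 23 nL by pin tool, were incubated with cells for 48 hr; DNA content per nucleus was then quantified by Hoechst staining and fluorescence plate imaging.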
PTAP TSG101 blk = blocks PTAP/TSG101 interaction to inhibit HIV-1 budding; 340,000 tested, under 10 active; Potency, µM (highest dose often 115 µM), without a hit: at the highest dose activity change, negative = inhibition, actives largely listed as inhibitors; Q99816; Fluorescence polarization, FITC-PTAP peptide / Tsg101 binding; active = well fitted inhibition curve with a large enough effect in the main read-out, with a control signal flat, not every such curve was filed as active; inconclusive = small, poorly fitted or top-dose-only effect, or effect the other way, or a change in a side signal; inactive = no such curve, though single readings can be large or run the other way; note: % of control where 0% means no effect
Target sequence (Q99816 whole entry, looked up): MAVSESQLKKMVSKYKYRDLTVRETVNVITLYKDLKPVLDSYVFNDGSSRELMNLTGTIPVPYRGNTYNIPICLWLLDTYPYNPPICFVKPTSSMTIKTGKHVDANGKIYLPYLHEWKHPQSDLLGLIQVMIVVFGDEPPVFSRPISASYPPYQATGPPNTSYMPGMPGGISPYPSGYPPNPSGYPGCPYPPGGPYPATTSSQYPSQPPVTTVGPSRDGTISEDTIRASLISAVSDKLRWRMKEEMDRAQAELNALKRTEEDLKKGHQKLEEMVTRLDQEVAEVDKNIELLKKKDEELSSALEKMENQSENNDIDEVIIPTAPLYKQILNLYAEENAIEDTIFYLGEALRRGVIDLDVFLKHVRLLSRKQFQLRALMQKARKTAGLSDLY
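Fluorescence polarization binding of Tsg101 binding domain (10 uM final) to FITC-labeled PTAP peptide (50 nM final) in HEPES pH 7.5 buffer with NaCl, Tween 20, EDTA, TCEP. Compounds added before peptide; binding 20 min at RT.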
KB-V1 cytotox = KB-V1 MDR subline cytotoxicity; KB-V1 MDR cells viability, CellTiter-Glo, 72 h; Potency, µM (doses to about 46.1 µM), usual class: cytotoxic; 400,000 tested, 3.4% active; AID 1347076; note: % is set by controls: 0 for no effect and ±100 for the full control effect; nearly all actives have a fitted effect of over 60% in size
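Luminescent ATP read-out (CellTiter-Glo, 10 min) measures survival of drug-selected KB-V1 MDR cells after 72 h, 37 degrees C compound exposure. Medium: phenol-red-free DMEM, 10% FBS. Values from fitted concentration-response curves.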
MCF10A rereplic = induces DNA re-replication in MCF 10a normal breast cells | MCF 10A DNA re-replication, Hoechst nuclear intensity, 48 h | Potency, µM (series often up to 46.1 µM), for the others: at the highest dose activity, positive = re-replication, actives largely listed as activators | 350,000 tested, 2.9% active; note: % of control where 0% means no effect; nearly all actives have a fitted effect of over 50% in size
KB-3-1 cytotox = KB-3-1 parental cell cytotoxicity; KB-3-1 viability, CellTiter-Glo ATP luminescence, 72 h; Potency, µM (doses to about 46.1 µM), usual class: cytotoxic; 400,000 tested, 1.4% active; AID 1347075; note: % is set by controls: 0 for no effect and ±100 for the full control effect; nearly all actives have a fitted effect of over 60% in size
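Cytotoxicity in the drug-sensitive parental line KB-3-1 was scored as loss of CellTiter-Glo luminescence following 72 h incubation with compound. Values come from curve fitting of normalized concentration-response data.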
PINK1 modulator = changes PINK1 expression; Potency, µM (series often up to 76.6 µM), without a hit: at the top dose activation (PINK1 increase), usual class: activators; 410,000 tested, 0.2% active; PINK1 immunofluorescence, high-content cytometry, 24 h; active = well fitted activation curve with a large enough effect; inconclusive = small, poorly fitted or top-dose-only effect; cell line not stated here; note: % of control where 0% means no effect; nearly all actives have a fitted effect of over 65% in size
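A stable cell line was treated with compounds at 5 concentrations for 24 hours, with CCCP as control. PINK1 levels and mitochondrial localization were measured by immunofluorescence with mitochondrial, cell and nuclear markers after fixation, read by laser-scanning cytometry.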
Numbers without * were called inactive; i = inactive; u = inconclusive; x = no result shown; [ ] = remark or other dose. Unless noted, calls come from the whole dose curve; as a rule, active = well fitted curve in the direction sought with a large enough effect; inconclusive = small, poorly fitted or top-dose-only effect, or another doubt; inactive = no such curve, though single readings can be large; an effect the other way counts as inactive or inconclusive. Potency is the fitted concentration of half-maximal effect.

SMILES	SW480 rerep	PTAP TSG101 blk	KB-V1 cytotox	MCF10A rereplic	KB-3-1 cytotox	PINK1 modulator
C/C(=N\NC(=O)c1ccccc1)c1ccc(NC(=O)c2cccs2)cc1	1.46µM*	5.7%	i	17.1%	i	2.1%
O=C(Cn1cnc2c(nnn2Cc2ccc(F)cc2)c1=O)N1CCCc2ccccc21	-4.3%	-1.8%	16.4µM*	6.9%	i	0.2%
COC(=O)N1C(=O)[C@](c2ccc(Cl)cc2)(C(C)C)N1C(=O)OC	u	-9.5%	i	u	i	-0.1%
COc1ccc(/C=C/c2nc3ccccc3n2Cc2ccccc2OC)cc1	u	-3.7%	u	16.4µM*	u	u
Cc1ccc(C(=O)NC(=S)N2CCN(c3ccc([N+](=O)[O-])cc3)CC2)cc1	-38.9%	-2.8%	23.1µM*	1.9%	i	7.5%
COc1ccc(CCn2c(=N)c(C(=O)NC3CCCC3)cc3c(=O)n4ccccc4nc32)cc1	23.1µM*	-1.4%	i	20.6µM*	i	5.8%
Cc1ccc(NC(=O)c2cc3c(=O)n(Cc4ccco4)ccc3nc2C)cc1C	x	x	x	x	x	4.6%
Cc1ccccc1OCCSc1nc2ccc(NC(=O)c3cccc(F)c3)cc2s1	x	x	i	x	i	7.0%
C/C(=N\NC(=S)NC1CCCCC1)c1ccc(O)cc1	0.0%	-5.3%	u	5.5%	16.4µM*	4.4%
COc1cc(C(c2c(C)[nH][nH]c2=O)c2c(C)[nH][nH]c2=O)ccc1OCc1ccc([N+](=O)[O-])cc1	u	-2.1%	i	20.6µM*	i	-1.9%
CN(CC(=O)Nc1cccc(F)c1)S(=O)(=O)c1ccc2c(c1)n(C)c(=O)c(=O)n2C	x	x	u	x	i	3.0%
CCOc1ccc(C2C(C(=O)OC)=C(C)NC3=C2C(=O)c2ccccc23)cc1OC (stereo not given)	x	x	i	x	i	-1.1%
O=C(Oc1c(CN2CCOCC2)cc(Cl)c2cccnc12)c1ccccc1F	6.51µM*	-2.1%	u	18.4µM*	18.4µM*	0.3%
COc1cccc(CNC(=O)C2=C(C)C(=O)OC23CCCCCC3)c1	x	x	i	x	i	1.0%
CCCOc1c(OC)cccc1C1CC(=O)Nc2cc3c(cc21)OCO3 (stereo not given)	16.4µM*	-7.0%	16.4µM*	5.8µM*	10.3µM*	4.0%
Cn1c(-c2ccc(F)cc2)cnc1NCc1ccc(F)cc1	-2.4%	-4.0%	i	0.8%	i	-1.9%
CC1=NN(C(=O)c2ccc(Cl)cc2)C(O)(c2ccccc2)C1 (stereo not given)	u	-3.7%	i	14.6µM*	u	2.9%
O=C(CSc1nc2ccccc2c(=O)n1NC(=O)Cc1ccccc1)NCc1ccco1	-10.3%	-3.7%	18.4µM*	-0.6%	i	5.5%[38.3 µM]
CCCOc1ccc(/C(O)=C2\C(=O)C(=O)N(c3ccccn3)C2c2ccccc2F)cc1C (stereo not given)	21.5%	-3.1%	18.4µM*	u	i	1.3%
COC(=O)c1ccc(NC(=O)CSC2=NCCN2)cc1	u	-3.0%	u	14.6µM*	u	13.6%
C=CCn1c(SCc2ccc(C#N)cc2)nnc1-c1cccc(OC)c1	-2.7%	-7.7%	i	-0.8%	i	-1.5%
CCCn1c(SCc2ccccn2)nc2c1c(=O)n(C)c(=O)n2C	2.5%	-11.9%	u	13.9%	i	1.4%[38.3 µM]
Cc1ccc(CCNc2ncnc3onc(-c4ccc(Cl)cc4)c23)cc1	x	x	i	x	i	-0.4%
CCS(=O)(=O)Nc1ccc(C2=NN(C(=S)Nc3ccccc3)C(c3ccco3)C2)cc1 (stereo not given)	u	1.6%	13µM*	22.2%	i	11.1%
COc1cc(C2CC(c3cccnc3)=NN2c2ccc(F)cc2)cc(OC)c1OC (stereo not given)	8.2µM*	-4.6%	i	u	i	10.3%
SMILES	SW480 rerep	PTAP TSG101 blk	KB-V1 cytotox	MCF10A rereplic	KB-3-1 cytotox	PINK1 modulator
Cc1cccc(C)c1Nc1nnc(SCc2nc3ccccc3s2)s1	3.8%	-5.7%	16.4µM*	u	i	2.7%
Cn1nnnc1Sc1ncnc2scc(Br)c12	4.61µM*	-7.0%	i	3.66µM*	i	6.4%
C=CCSc1nsc(NC(=O)Nc2ccc(F)cc2)n1	155.6%	-4.0%	20.6µM*	u	u	u
O=C(Nc1ccccc1C(F)(F)F)N1CCOc2ccc(Cl)cc21	x	x	x	x	x	-0.1%
COc1cccc(C(=O)N/N=C(\C)c2ccc(NC(=O)Cc3ccccc3)cc2)c1OC	u	-2.1%	i	u	i	1.0%
Cc1ccc(CN2CCOCCS2(=O)=O)cc1	x	x	i	x	i	x
O=C(Nc1ccc(Nc2ccccc2)cc1)c1ccccc1F	4.61µM*	-11.0%	i	u	i	-0.7%
Cc1cc(C(=O)OC(C(=O)Nc2cccc(C(F)(F)F)c2)c2ccccc2)c(C)o1 (stereo not given)	0.2%	-2.4%	u	u	i	35.5µM*
NC(=S)N/N=C/c1ccccc1OCCSc1ccc(Cl)cc1	u	-0.3%	u	20.6µM*	u	4.6%
CCC(C)Nc1nc(N)c([N+](=O)[O-])c(N2CCCCCC2)n1 (stereo not given)	-1.2%	-4.3%	i	-2.3%	i	9.4%
OCCNc1nc(C2CC2)nc2c1nnn2Cc1ccccc1Cl	-3.3%	-4.0%	6.51µM*	u	i	-0.5%[38.3 µM]
CCOC(=O)c1ccc2nc(NC(C)=O)sc2c1	-13.0%	-2.3%	i	5.0%	i	-3.9%
CC(C)(C)c1ccc(C(=O)N2CCC(c3noc(-c4ccc(S(=O)(=O)N5CCCC5)cc4)n3)CC2)cc1	x	x	x	x	x	1.4%
CSCCC(NC(=O)C1CCCCC1)C(=O)Nc1ccc(F)c(Cl)c1 (stereo not given)	x	x	i	x	i	0.0%
COc1ccc(NCC(=O)Nc2ccc(Br)cc2F)c(OC)c1	6.51µM*	-8.4%	i	u	i	7.7%

From PubChem
